From PubChem
An excerpt weighted towards active compounds, which were near 7.5% of everything screened.
NPC1 promoter act: activators of NPC1 promoter; AID 485313; Potency, µM (doses to about 9.22 µM), inactives show top-dose activation, actives largely listed as activators; 2.4% of 320,000 active; Huh7 NPC1 promoter luciferase reporter, 24 h; also: % of control where 0% means no effect; nearly all actives have a fitted effect of over 60% in size
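Luminescence read-out of NPC1 promoter-driven luciferase in stably transfected Huh7 cells; compounds delivered in DMSO and left 24 h at 37C, 5% CO2, qHTS titration format.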
Rab9 promoter act: activators of Rab9 promoter; Huh7 Rab9 promoter-luciferase reporter, luminescence, 24 h; Potency, µM (titrated, usually from 9.22 µM), for inactives: at the highest dose activation, negative = inhibition, actives largely listed as activators; 2.8% of 320,000 active; also: % of control where 0% means no effect; nearly all actives have a fitted effect of over 60% in size
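Measured in stably transfected Huh7 cells bearing a Rab9 promoter–luciferase construct: 24 h compound treatment at 37 °C, followed by luminescence detection.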
FLuc counter: inhibits or activates purified firefly luciferase, miR-21 counter-screen. 6.9% of 360,000 active. purified FLuc, Km substrates, luminescence inhibition. AID 588342. Potency, µM (doses to about 57.5 µM), for the others: at the top dose activity change, negative = inhibition, hits mostly inhibitors. P08659;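 also: plate controls were vehicle for no effect and reference inhibitor for full effect; nearly all actives have a fitted effect of over 55% in size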
Target sequence (P08659 whole entry, looked up): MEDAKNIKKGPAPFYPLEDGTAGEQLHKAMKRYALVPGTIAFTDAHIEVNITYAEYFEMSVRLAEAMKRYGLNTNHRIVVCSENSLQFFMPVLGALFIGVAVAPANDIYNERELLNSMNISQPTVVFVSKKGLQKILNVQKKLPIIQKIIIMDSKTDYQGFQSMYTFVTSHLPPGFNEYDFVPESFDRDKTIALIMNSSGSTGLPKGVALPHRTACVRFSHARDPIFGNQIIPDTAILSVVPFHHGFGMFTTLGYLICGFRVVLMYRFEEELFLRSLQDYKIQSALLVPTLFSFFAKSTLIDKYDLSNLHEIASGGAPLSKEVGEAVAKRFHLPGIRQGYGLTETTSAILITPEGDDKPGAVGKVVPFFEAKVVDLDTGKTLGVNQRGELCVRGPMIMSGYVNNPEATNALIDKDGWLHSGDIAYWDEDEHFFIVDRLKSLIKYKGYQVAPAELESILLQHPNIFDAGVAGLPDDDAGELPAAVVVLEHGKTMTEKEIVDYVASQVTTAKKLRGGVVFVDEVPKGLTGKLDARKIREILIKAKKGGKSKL
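Purified P. pyralis luciferase, 10 nM final, with Km-level 10 uM D-luciferin and 10 uM ATP in 50 mM Tris acetate pH 7.5, 10 mM Mg acetate, 0.01% Tween-20, 0.05% BSA; 6-point qHTS titration about 60 µM downward; luminescence read.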
KinaseGlo FLuc: Kinase-Glo luciferase inhibition (counter-screen). Q27757. Kinase-Glo luciferase, ATP luminescence, 8 min. Potency, µM (titrated, usually from 38.3 µM), without a hit: at the top dose activity change, negative = inhibition, usual class: inhibitors. 0.28% of 200,000 active. AID 1379; also: % is scaled to controls: 0 for no effect and ±100 for the full control effect; nearly all actives have a fitted effect of over 60% in size
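Kinase-Glo luciferase light output from ATP and luciferin was measured with 10 uM ATP, within the enzyme's linear range. Buffer: 50 mM imidazole pH 7.2, 50 mM KCl, 7 mM MgCl2, 0.01% Tween 20, 0.05% BSA; luminescence read after 8 min at ambient temperature.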
SMN2 splice up: SMN2 splice variant enhancement; HEK293 SMN2-luciferase splicing reporter, luminescence, 30-36 h; Potency, µM (doses to about 46.1 µM), for the others: at the highest dose activity change, positive = activation, actives largely listed as activators; 2.8% of 210,000 active; also: % of control where 0% means no effect; nearly all actives have a fitted effect of over 55% in size
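HEK293 cells carry an SMN2 minigene-luciferase reporter in which exon 7 inclusion puts luciferase in frame. Cells were seeded at 2000 cells/well, attached for 10-12 hours, then exposed to compounds for 30-36 hours at 37C before ONE-Glo luminescence.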
ELG1 genotoxic: induces genotoxicity in HEK293T cells with luciferase-tagged ELG1 | 1.3% of 330,000 active | HEK293T ELG1-luciferase reporter, luminescence, 16 h | Potency, µM (highest dose often 46 µM), without a hit: top-dose activity change, positive = activation, hits mostly activators; also: % of control where 0% means no effect; nearly all actives have a fitted effect of over 60% in size
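Reporter readout depends on ELG1 protein level, which increases with genetic stress. After 16 hr compound exposure at 37 °C, luciferase activity was quantified using ONE-Glo.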
* hit, by the source's call; ? = inconclusive; . = no result given; [ ] = another dose, or the depositor's remark. Calls follow the shape of the dose curve; as a rule, active = well fitted curve in the direction sought with a large enough effect; inconclusive = small, poorly fitted or top-dose-only effect, or another doubt; inactive = no such curve, though single readings can be large; an effect the other way counts as inactive or inconclusive. Potency is read from the fitted curve at half-maximal effect.

SMILES	NPC1 promoter act	Rab9 promoter act	FLuc counter	KinaseGlo FLuc	SMN2 splice up	ELG1 genotoxic
Cc1ccc2nc(-c3ccccn3)[nH]c2c1	?	0.35µM*	1.3µM*	.	.	?
CCCC(=O)Nc1nnc(SCc2cc(=O)c3cc(C)ccc3[nH]2)s1	.	.	4%	.	.	.
CC(=O)Nc1c(C(=O)O)oc2ccccc12	2%	-7%	4%	2%	-5%	3%
COc1ccc(NC(=O)/C=C/c2ccccc2)c([N+](=O)[O-])c1	?	3.2µM*	?	-6%	10µM*	?
COc1ccccc1N1CCN(C2CCCN(C(=O)CCc3c(C)noc3C)C2)CC1 (stereo not given)	-1%	-2%	2%	.	.	-3%
Cc1ccc(-c2cc(C(=O)NCc3ccco3)c3ccccc3n2)o1	-6%	14%	12µM*	-9%	-7%	-9%
Cc1ccc(NC(=S)C2=C(O)c3ccccc3N(C)S2(=O)=O)cc1	0%	5%	19µM*	4%	-10%	-6%
O=C(Nc1nc(-c2ccccc2)cs1)c1ccc(N2CCOCC2)c([N+](=O)[O-])c1	-27%	-27%	?	4%	-105%	-14%
O=C(CCN1CCN(Cc2ccccc2)CC1)NNC(=O)Nc1cccc(C(F)(F)F)c1	-2%	-6%	0%	.	.	-7%
CCCCC[C@H](O)/C=C/C=C/C=C/[C@H](O)C/C=C\CCCC(=O)O	.	.	.	2%	5%	.
CCCCOC(=O)Nc1ccc(C(N)=O)cc1	?	?	15µM*	-4%	?	23µM*
O=C(N/N=C/C1CC2CCC1C2)C1CC1 (stereo not given)	3%	-5%	0%	.	.	2%
CC(=O)Nc1ccc(O)c(-c2nc3ccccc3s2)c1	20%	?	?	0%	30%	?
Cc1ccccc1NC(=O)CSc1nnc(NC(=O)c2ccco2)s1	1%	10%	27µM*	.	.	8%
Cc1ccsc1C(=O)OCC(=O)c1ccc(OC(F)F)cc1	3%	?	1.1µM*	.	.	2%
CC(=O)Nc1ccccc1OCc1nnc(-c2ccccc2Cl)o1	9%	18%	?	.	.	0%
CCOc1ccc(NC(=O)c2cccc3c2C(=O)N(CCOC)C3)cc1	7%	21%	6.7µM*	-3%	-8%	15%
CC(=O)Oc1cccc(-c2nc3ccccc3c(=O)o2)c1	-1%	0%	19µM*	-4%	.	1%
CCn1c(CN2CCCCC2)nc2cc(NC(=O)c3cc(OC)c(OC)c(OC)c3)ccc21	.	.	-1%	.	.	.
CN(C)/C=C/c1onc(-c2ccccc2Cl)c1C#N	?	?	24µM*	-2%	24%	?
CCOc1ccc(/C=C/c2nc(C#N)c(N3CCN(c4ccccc4)CC3)o2)cc1	.	.	-1%	.	4%	.
COc1ccc(/C=C/c2nc3ccccc3n2C)cc1	?	?	0.13µM*	2.8µM*	0.32µM*	?
CC1=NN(c2ccccc2)C(=O)/C1=C\c1ccc(Br)s1	2%	-4%	9.5µM*	-7%	0%[1.84 µM]	?
COc1ccc(Cc2nc3ccc(C(=O)N4CCOCC4)cc3o2)cc1	3.2µM*	4µM*	13µM*	.	.	18µM*
Cc1ccc(Cn2c(=O)n(Cc3ccccc3)c(=O)c3oc4ccccc4c32)cc1	.	.	-8%	.	.	.
COc1ccccc1N1CCN(C(CNC(=O)C(=O)NCCCN(C)C)c2cccnc2)CC1 (stereo not given)	.	.	-1%	.	.	.
O=C(Nc1ccc(-c2nc3cc(Cl)ccc3o2)cc1)c1cc(Br)ccc1Cl	.	.	?	.	-7%	.
